The values below come from PubChem BioAssay (NCI).

The panel holds about 83,000 compounds, 20% with a hit somewhere; the sample as a whole holds those more often.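 Plates (96-well) were seeded with cells, treated with compound at one concentration, and incubated for 48 hours before percent growth was determined.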 Values without a mark were called inactive. Active and inactive are the calls of the source. The calls were made as follows: active = growth percent below 10; inactive = the rest.

Some test systems named below: MOLT-4 leukemia; SR leukemia; RPMI-8226 leukemia; OVCAR-8 ovarian; OVCAR-5 ovarian; OVCAR-4 ovarian; SK-OV-3 ovarian; IGROV1 ovarian; OVCAR-3 ovarian; HS 578T breast; NCI/ADR-RES ovarian; T-47D breast; BT-549 breast; MDA-MB-435 melanoma; SW-620 colon; MCF7 breast; HCT-116 colon; HCC-2998 colon; KM12 colon.
Holding throughout (assay): NCI-60 one-dose screen, 48 h (100 = growth as untreated, 0 = no growth, -100 = all killed)
Holding throughout (settings): 10 µM unless noted

Regarding `Cc1ccc(C(Cc2ccccc2)NCCO)cc1` (centres undefined), the growth is 88.2% in the test with MOLT-4 leukemia; 105% in the test on SR leukemia; 92% in the test with RPMI-8226 leukemia; 103% in the test on OVCAR-8 ovarian; 55.4% in the test with OVCAR-5 ovarian; 94.7% in the test on OVCAR-4 ovarian. Further, the growth with SK-OV-3 ovarian was 75.8%; with IGROV1 ovarian it was 103%; in the test on OVCAR-3 ovarian, 100%; with HS 578T breast, 97.8%; in the test on NCI/ADR-RES ovarian, 100%; in the test with T-47D breast it was 67.7%. Moreover, the growth in the test on BT-549 breast is 69.3%; with MDA-MB-435 melanoma, 99.1%; in the test on SW-620 colon, 104%; with MCF7 breast, 93.4%; with HCT-116 colon, 90%; in the test on HCC-2998 colon it was 99.9%. In addition, the growth in the test with KM12 colon was 90%.

With `COP(=S)(N1CC1)N1CC1`, the growth in the test with MOLT-4 leukemia is 101%; in the test with SR leukemia, 89.9%; in the test on RPMI-8226 leukemia it was 104%; in the test on OVCAR-8 ovarian, 135%; in the test on OVCAR-5 ovarian it was 95.9%; in the test with OVCAR-4 ovarian it was 111%. Further, the growth in the test on SK-OV-3 ovarian is 110%; in the test on IGROV1 ovarian, 106%; with OVCAR-3 ovarian, 113%; in the test on HS 578T breast, 121%; in the test on NCI/ADR-RES ovarian, 103%; in the test on T-47D breast, 94.8%. The growth with BT-549 breast was 118%; with MDA-MB-435 melanoma it was 105%; in the test with SW-620 colon it was 103%; in the test with MCF7 breast it was 102%; in the test with HCT-116 colon, 109%; with HCC-2998 colon, 105%. In the test with KM12 colon, the growth was 116%.

With `COc1ccc(S(=O)(=O)N(Cc2ccc3c(c2)C=CC(C)(C)O3)c2ccccc2)cc1OC`, the growth with MOLT-4 leukemia was 74.4%; in the test with SR leukemia it was 75.9%; in the test with RPMI-8226 leukemia it was 46.2%; in the test with OVCAR-8 ovarian, 79.9%; in the test on OVCAR-5 ovarian it was 103%; in the test on OVCAR-4 ovarian, 70.6%. Further, the growth is 90.7% in the test with SK-OV-3 ovarian; 75.6% in the test with IGROV1 ovarian; 74.3% in the test with OVCAR-3 ovarian; 91.1% with HS 578T breast; 68.7% in the test with NCI/ADR-RES ovarian; 55.1% in the test with T-47D breast. Further, the growth was 54% with BT-549 breast; 87.3% in the test on MDA-MB-435 melanoma; 87.1% in the test on SW-620 colon; 50.7% in the test with MCF7 breast; 63% in the test with HCT-116 colon; 73.6% in the test with HCC-2998 colon. Moreover, the growth in the test on KM12 colon was 88.7%.

Turning to `COc1cc(/C=C/[N+](=O)[O-])cc(OC)c1`, the growth in the test with MOLT-4 leukemia is 7.52% (active); in the test on SR leukemia, -12.3% (active); in the test with RPMI-8226 leukemia, -24.1% (active); in the test with OVCAR-8 ovarian, 13.8%; in the test on OVCAR-5 ovarian, 13.8%; in the test on OVCAR-4 ovarian, 47.6%. The growth in the test on SK-OV-3 ovarian is 71.7%; with IGROV1 ovarian it was 9.88% (active); with OVCAR-3 ovarian, -30.3% (active); with HS 578T breast, 40.9%; in the test on NCI/ADR-RES ovarian, 11.3%; in the test with T-47D breast, -1.67% (active). The growth in the test with BT-549 breast was -49.7% (active); in the test on MDA-MB-435 melanoma, -46.4% (active); with SW-620 colon it was -10.5% (active); in the test with MCF7 breast, -59.1% (active); in the test on HCT-116 colon, -68.3% (active); in the test with HCC-2998 colon it was -79.7% (active). Besides, in the test with KM12 colon, the growth is -23.7% (active).

Turning to `Fc1c[c-]c(-c2ccccn2)c(F)c1.[CH3-].[Pt+2].c1ccc([PH+](c2ccccc2)c2ccccn2)cc1`, the growth with MOLT-4 leukemia was 8.87% (active); in the test on SR leukemia, -2.4% (active); in the test on RPMI-8226 leukemia, -8.21% (active); with OVCAR-8 ovarian it was 10.3%; with OVCAR-5 ovarian, -48.1% (active); in the test with OVCAR-4 ovarian it was -2.32% (active). Moreover, the growth is 5.32% (active) with SK-OV-3 ovarian; -12% (active) in the test with IGROV1 ovarian; -22.2% (active) in the test on OVCAR-3 ovarian; -1.24% (active) in the test with HS 578T breast; 32.1% with NCI/ADR-RES ovarian; -7.66% (active) with T-47D breast. Besides, the growth was -1.42% (active) in the test with BT-549 breast; -50.5% (active) in the test on MDA-MB-435 melanoma; -11.6% (active) with SW-620 colon; -16.3% (active) in the test with MCF7 breast; -43.8% (active) with HCT-116 colon; 20.2% in the test with HCC-2998 colon. For the same compound, the growth with KM12 colon was 10.4%.

`c1cnc2[nH]cc(-c3csc(-c4cn(CCCCN5CCOCC5)c5ccccc45)n3)c2c1`: the growth is 13.1% in the test on MOLT-4 leukemia; -20.1% (active) in the test on SR leukemia; 32.6% in the test with RPMI-8226 leukemia; 60.6% with OVCAR-8 ovarian; 72.5% in the test on OVCAR-5 ovarian; 74.8% with OVCAR-4 ovarian. Besides, the growth in the test on SK-OV-3 ovarian is 81.1%; with IGROV1 ovarian, 34.9%; with OVCAR-3 ovarian, 59.8%; with HS 578T breast, 54.9%; in the test on NCI/ADR-RES ovarian it was 69.4%; with T-47D breast, 36.1%. Also, the growth in the test on BT-549 breast is 79.6%; in the test on MDA-MB-435 melanoma it was 24.4%; with SW-620 colon, 18.1%; with MCF7 breast, 25.1%; in the test with HCT-116 colon, 40.3%; in the test on HCC-2998 colon it was 56.9%. The growth in the test on KM12 colon was 24.1%.
